Laboratory results: PubChem BioAssay (EPA / NIEHS)
Inconclusive results are not listed. Active and inactive are the calls of the source. How the source made its calls: active means hit-call score of the fitted dose curve at least 0.9, where 1 is the maximum; inconclusive means response in the unintended direction; inactive means score below 0.9.

These molecules were tested on sulfotransferase (SULT2A), SULT2A1 (gene 6822) (assay: CLD_SULT2A_48hr: CellzDirect (CLD) Gene Expression Assay for sulfotransferase (SULT2A) at 48 hours (AID 2283710);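 further: hits raise SULT2A1 transcript above the 0.2% DMSO vehicle baseline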).
Description: CLD_48hr is a cell-based, multiplexed-readout assay that uses hepatocyte, a human liver primary cell, with measurements taken at 48 hours after chemical dosing in a 96-well plate.CLD_SULT2A_48hr is one of 16 assay component(s) measured or calculated from the CLD_48hr assay. It is designed to make measurements of mRNA induction, a form of inducible reporter, as detected with chemiluminescence signals by Quantitative Nuclease Protection Assay (qNPA) technology.Data from the assay component CLD_SULT2A_48hr was analyzed at the endpoint, CLD_SULT2A_48hr, in the positive analysis fitting direction relative to DMSO as the negative control and baseline of activity. Using a type of inducible reporter, gain-of-signal activity can be used to understand changes in the reporter gene as they relate to the gene SULT2A1. Furthermore, this assay endpoint can be referred to as a primary readout. To generalize the intended target to other relatable targets, this assay endpoint is annotated to the transferase intended target family, where subfamily is sulfotransferase.
Human hepatocyte cultures were treated daily for two consecutive days with fresh dosing solutions containing appropriate concentrations of the 320 ToxCast chemicals (chemical identities were blinded to CellzDirect and other ToxCast collaborators), vehicle control (0.2% DMSO), and positive control inducers as summarized in Table 1. Due to the large number of treatment groups and chemicals examined, the ToxCast chemicals were divided into two groups (spanning two independent cultures of hepatocytes from separate donor preparations (Hu778: ToxCast plates 1 and 2; Hu776: ToxCast plates 3 and 4). Each preparation of human hepatocyte cultures was treated with respective vehicle control, medium only control, set of six positive controls/reference chemicals for the five hepatic receptor pathways, and a subset of eight of the ToxCast chemicals (indoxacarb, pyrithiobac-sodium, norflurazon, cyhalofop-butyl, methomyl, thiram, acetochlor, and propiconazole). These replicate data, coupled with internal replicates designed within the blinded ToxCast chemical library, provided additional data to evaluate interindividual differences between hepatocyte preparations and their potential impact on chemical profiles.Cell morphology and integrity were evaluated using phase-contrast microscopy as an indicator of hepatocyte cell health (Tyson & Green, 1987). Cultures for each treatment group (i.e., media, vehicle [0.2% DMSO], positive control inducers [multiple concentrations], and the ToxCast chemicals [multiple concentrations]) were observed and cell morphology was assessed relative to vehicle control cultures at each harvest time point (0, 6, 24, or 48 h). […] Images were evaluated at the conclusion of the study to assess changes in cell integrity and account for the effects of chemical exposure on uncharacteristic changes in concentration-dependent gene expression profiles. The results from these determinations of apparent cytotoxicity were annotated (yes/no) alongside the corresponding qNPA data for reference.At the conclusion of each treatment period, hepatocyte cultures (96-well) were washed with 1 volume of HBSS, lysed by addition of 25 ul ArrayPlate lysis buffer (HTG, Tucson, AZ), and 70 ul/well of Denaturation Oil, denatured by incubation at 95C for 10 min, and frozen at approximately -70C until analysis by nuclease protection assay (qNPA) (Roberts et al., 2007). For qNPA analysis, cell lysates were thawed at 50C for approximately 30 min, qNPA probes were added, and samples were incubated at 95C for 10 min to begin the detection process by denaturing the target RNA, dissociating the duplexes and secondary structure hybridization. At the conclusion of the hybridization period, S1 nuclease reagent was added to each sample to digest all nonprotected nucleotides at 50C for 60-90 min. […]
With `CC1(C)C(C=C(Cl)Cl)C1C(=O)OC(C#N)c1ccc(F)c(Oc2ccccc2)c1` (stereo not drawn) the outcome was “inactive”. `CCc1ccc(C(=O)NN(C(=O)c2cc(C)cc(C)c2)C(C)(C)C)cc1` was tested, and the outcome was “inactive”. With `C[C@H]1[C@H](c2ccc(Cl)cc2)SC(=O)N1C(=O)NC1CCCCC1` the outcome was “inactive”. With `Cc1cc(C)nc(NC(=O)NS(=O)(=O)c2ccccc2C(=O)OC2COC2)n1` the outcome was “inactive”. With `CCN(CC)C(=O)SCc1ccc(Cl)cc1` the outcome was “inactive”. `Oc1cc(Cl)ccc1Oc1ccc(Cl)cc1Cl` was tested, and the outcome was “inactive”. `N#Cc1c(Cl)c(Cl)c(Cl)c(C#N)c1Cl` was tested, and the outcome was “inactive”. In the case of `O=[N+]([O-])c1c(Cl)c(Cl)c(Cl)c(Cl)c1Cl`, the outcome is reported as “inactive”. `CCC(C)(NC(=O)c1cc(Cl)c(C)c(Cl)c1)C(=O)CCl` (stereo not drawn) was tested, and the outcome was “inactive”. In the case of `COc1cc(OC)nc(NC(=O)NS(=O)(=O)c2cc(NC=O)ccc2C(=O)N(C)C)n1`, the outcome is reported as “inactive”. `O=C(NC(=O)c1c(F)cccc1F)Nc1ccc(OC(F)(F)C(F)OC(F)(F)F)c(Cl)c1` (stereo not drawn) was tested, and the outcome was “inactive”. With `O=[N+]([O-])/N=C1\NCCN1Cc1ccc(Cl)nc1` the outcome was “inactive”. `CCS(=O)(=O)c1cccnc1S(=O)(=O)NC(=O)Nc1nc(OC)cc(OC)n1` was tested, and the outcome was “inactive”. For `Oc1ccc(Cl)cc1Cc1ccccc1`, the outcome was “inactive”. With `C#CCN1C(=O)COc2cc(F)c(N3C(=O)C4=C(CCCC4)C3=O)cc21` the AC50 was 3.49 µM (active). `CN1CSC(=S)N(C)C1` was tested, and the outcome was “inactive”. With `CCC(C)(C)C(=O)OC1=C(c2ccc(Cl)cc2Cl)C(=O)OC12CCCCC2` the outcome was “inactive”. For `CC(C)(C)C(O)/C(=C\c1ccc(Cl)cc1Cl)n1cncn1` (stereo not drawn), the outcome was “inactive”. With `O=C(O)CCCOc1ccc(Cl)cc1Cl` the outcome was “inactive”. `CNC(=O)Oc1ccccc1OC(C)C` was tested, and the outcome was “inactive”. For `Cc1[nH]c(=O)n(C(C)(C)C)c(=O)c1Cl`, the outcome was “inactive”. `CCOC1Oc2ccc(OS(C)(=O)=O)cc2C1(C)C` (stereo not drawn) was tested, and the outcome was “inactive”. In the case of `COc1nn(CSP(=S)(OC)OC)c(=O)s1`, the outcome is reported as “inactive”. For `COP(=S)(OC)Oc1ccc([N+](=O)[O-])cc1`, the outcome was “inactive”. With `CC(C)N(C(=O)COc1nnc(C(F)(F)F)s1)c1ccc(F)cc1` the outcome was “inactive”. In the case of `Clc1ccccc1-c1nnc(-c2ccccc2Cl)nn1`, the outcome is reported as “inactive”. In the case of `CC(C)(C)C(O)C(Oc1ccc(Cl)cc1)n1cncn1` (stereo not drawn), the AC50 is reported as 7.18 µM (active). In the case of `COP(=O)(OC)OC=C(Cl)Cl`, the outcome is reported as “inactive”. With `COC(=O)c1ccccc1S(=O)(=O)NC(=O)N(C)c1nc(C)nc(OC)n1` the outcome was “inactive”. For `CC1(c2ccc(Oc3ccccc3)cc2)OC(=O)N(Nc2ccccc2)C1=O` (stereo not drawn), the AC50 was 1.89 µM (active). `CCC(C)Nc1c([N+](=O)[O-])cc(C(C)(C)C)cc1[N+](=O)[O-]` (stereo not drawn) was tested, and the AC50 was 1.14 µM (active). In the case of `CCCN(CCC)c1c([N+](=O)[O-])cc(C(F)(F)F)cc1[N+](=O)[O-]`, the outcome is reported as “inactive”. With `CNC(=O)/C=C(\C)OP(=O)(OC)OC` the outcome was “inactive”. `O=S1OCC2C(CO1)C1(Cl)C(Cl)=C(Cl)C2(Cl)C1(Cl)Cl` (stereo not drawn) was tested, and the outcome was “inactive”. For `O=C(O)C(F)(F)C(F)(F)C(F)(F)C(F)(F)C(F)(F)C(F)(F)C(F)(F)F`, the outcome was “inactive”. With `COC(=O)c1ccccc1S(=O)(=O)NC(=O)Nc1nc(C)nc(OC)n1` the outcome was “inactive”. With `O=S(=O)(O)C(F)(F)C(F)(F)C(F)(F)C(F)(F)C(F)(F)C(F)(F)C(F)(F)C(F)(F)F` the outcome was “inactive”. With `O=C(Nc1ccccc1)Nc1cnns1` the AC50 was 6.28 µM (active).
